Paper PMC7826789 (International Journal of Molecular Sciences, 2021)

Legend:
Conditions in all cases: Compound Concentration (nM):1000
[1] = system: MAP4K2
[2] = system: MAP4K3
[3] = system: MAP4K4
[4] = system: MAP4K5
[5] = system: MAPKAPK2
[6] = system: MAPKAPK5
[7] = system: MARK1
[8] = system: MARK2
[9] = system: MARK3
[10] = system: MARK4
[11] = system: MAST1
[12] = system: T1, MEK1
T1 construct: gene MAP2K1

[13] = system: T2, MEK2
T2 construct: gene MAP2K2

[14] = system: T3, MEK3
T3 construct: gene MAP2K3

[15] = system: T4, MEK4
T4 construct: gene MAP2K4

[16] = system: T5, MEK5
T5 construct: gene MAP2K5

[17] = system: T6, MEK6
T6 construct: gene MAP2K6

[18] = system: MELK
[19] = system: MERTK
[20] = system: MET(M1250T)
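Also: KINOMEscan scanMAX binding as percent activity remaining versus control; lower means stronger binding.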

| Compound | Percent Control [1] [%] | Percent Control [2] [%] | Percent Control [3] [%] | Percent Control [4] [%] | Percent Control [5] [%] | Percent Control [6] [%] | Percent Control [7] [%] | Percent Control [8] [%] | Percent Control [9] [%] | Percent Control [10] [%] | Percent Control [11] [%] | Percent Control [12] [%] | Percent Control [13] [%] | Percent Control [14] [%] | Percent Control [15] [%] | Percent Control [16] [%] | Percent Control [17] [%] | Percent Control [18] [%] | Percent Control [19] [%] | Percent Control [20] [%] |
| --- | --- | --- | --- | --- | --- | --- | --- | --- | --- | --- | --- | --- | --- | --- | --- | --- | --- | --- | --- | --- |
| COc1ccc2cc(-c3c(-c4ccncc4)nc(-c4ccc(S(C)(=O)=O)cc4C)n3C)ccc2c1 [SB-633825] | 93 | 93 | 39 | 91 | 100 | 95 | 88 | 93 | 100 | 71 | 68 | 85 | 80 | 70 | 72 | 61 | 100 | 84 | 82 | 76 |
| Cl.c1ccc(Cc2nc3ccc(Nc4ncnc5ccccc45)cc3[nH]2)cc1 [GR269666A] | 92 | 100 | 100 | 100 | 76 | 100 | 100 | 100 | 97 | 96 | 100 | 100 | 100 | 100 | 100 | 2.6 | 92 | 100 | 100 | 100 |
| NS(=O)(=O)c1ccc(N/N=C2\C(=O)Nc3ccc(C(=O)NCCc4c[nH]cn4)cc32)cc1 [GW300660X] | 71 | 86 | 100 | 100 | 100 | 100 | 90 | 100 | 100 | 100 | 100 | 93 | 90 | 39 | 100 | 39 | 96 | 15 | 100 | 100 |
| CCS(=O)(=O)c1ccc(OC)c(Nc2ncc(-c3cccc(OC)c3)o2)c1 [GW580509X] | 89 | 100 | 100 | 100 | 96 | 100 | 100 | 100 | 100 | 99 | 93 | 100 | 100 | 78 | 100 | 4.6 | 92 | 100 | 72 | 100 |
| COc1cc2ncn(-c3cc(O[C@H](C)c4ccccc4Cl)c(C(N)=O)s3)c2cc1OC [GSK237701A] | 50 | 33 | 90 | 7.5 | 100 | 100 | 77 | 100 | 100 | 74 | 96 | 90 | 90 | 100 | 91 | 59 | 84 | 81 | 28 | 81 |
| CC(C)COC(=O)c1ccc2c(c1)/C(=C/Nc1ccc(S(N)(=O)=O)cc1)C(=O)N2 [GW416981X] | 76 | 95 | 86 | 87 | 100 | 100 | 100 | 73 | 93 | 81 | 100 | 95 | 92 | 68 | 100 | 21 | 83 | 6.4 | 100 | 92 |
| Cl.O=C(Nc1ccc(Oc2ccc3[nH]c(NC(=O)c4ccccc4)nc3c2)cc1)Nc1cc(C(F)(F)F)ccc1F [GW709042A] | 88 | 100 | 100 | 99 | 100 | 100 | 61 | 100 | 91 | 76 | 99 | 80 | 98 | 91 | 100 | 51 | 86 | 68 | 8.2 | 78 |
| O=C(Nc1n[nH]c2nc(-c3ccc(O)cc3)c(Br)cc12)C1CC1 [SB-725317] | 38 | 100 | 84 | 100 | 100 | 100 | 95 | 100 | 100 | 100 | 84 | 100 | 100 | 75 | 100 | 28 | 98 | 100 | 100 | 100 |
| NS(=O)(=O)c1ccc(N/N=C2\C(=O)Nc3ccc(-c4cnco4)cc32)cc1 [GW276655] | 80 | 85 | 62 | 84 | 100 | 100 | 44 | 85 | 100 | 68 | 75 | 91 | 92 | 52 | 84 | 70 | 72 | 97 | 60 | 63 |
| C/C(Nc1ccc(S(N)(=O)=O)cc1)=C1/C(=O)Nc2ccccc21 [GW335962X] | 49 | 67 | 89 | 100 | 100 | 100 | 83 | 72 | 96 | 87 | 77 | 75 | 81 | 76 | 39 | 70 | 74 | 87 | 100 | 91 |
